LmPK inh = qHTS Assay for Inhibitors of Leishmania Mexicana Pyruvate Kinase (LmPK); Q27686; purified LmPK, Kinase-Glo ATP luminescence, 1 h; Potency, µM (doses to about 57.5 µM), hits mostly inhibitors; 0.37% of 290,000 active; AID 1721, 2009
Target sequence (Q27686 whole entry, looked up): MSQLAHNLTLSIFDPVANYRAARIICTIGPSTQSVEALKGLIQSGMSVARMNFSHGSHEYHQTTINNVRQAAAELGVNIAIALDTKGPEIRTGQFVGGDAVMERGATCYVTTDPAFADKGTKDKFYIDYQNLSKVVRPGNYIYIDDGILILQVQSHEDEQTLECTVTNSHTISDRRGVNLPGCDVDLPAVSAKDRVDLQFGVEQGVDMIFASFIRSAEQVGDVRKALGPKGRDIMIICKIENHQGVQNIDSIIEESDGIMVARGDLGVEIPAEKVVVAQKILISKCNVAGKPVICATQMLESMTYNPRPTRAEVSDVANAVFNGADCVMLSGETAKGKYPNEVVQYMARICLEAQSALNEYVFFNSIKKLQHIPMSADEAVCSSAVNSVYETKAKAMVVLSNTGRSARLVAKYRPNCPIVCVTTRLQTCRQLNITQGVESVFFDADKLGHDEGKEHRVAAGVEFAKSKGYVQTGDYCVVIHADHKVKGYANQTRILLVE
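Purified LmPK (0.1 nM) with 0.5 mM PEP and 0.1 mM ADP in imidazole buffer pH 7.2 with MgCl2/KCl, 1 h at room temperature. ATP formed was read by luciferase luminescence and normalized to no-enzyme and uninhibited controls.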
Tb PYK inh = qHTS of Trypanosoma Brucei Inhibitors; AID 624173, 2012; 0.12% of 410,000 active; pyruvate kinase (Trypanosoma brucei), Q57TT1; Potency, µM (titrated, usually from 76.8 µM), usual class: inhibitors; TbPYK enzyme, Kinase-Glo Plus ATP luminescence, 45 min; also: nearly all actives have a fitted effect of over 50% in size
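Quantitative HTS: titrated library compounds versus trypanosomal pyruvate kinase in TEA buffer (pH 7.2) containing KCl, MgCl2, BSA and Tween-20. Reactions were initiated with ADP, 130 uM final. Kinase-Glo Plus luminescence was read after 45 min at RT.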
Shiga inhibitor = A qHTS for Small Molecule Inhibitors of Shiga Toxin. Vero cells, Shiga toxin protein synthesis inhibition reporter. 9.2% of 290,000 active. AID 2315, 2010. inhibition, % at 38.7 µM; in the data active = inhibition mostly above about 28%, no sharp cut-off; inactive = mostly below about 43%
Cycloheximide cs = Cycloheximide Counterscreen for Small Molecule Inhibitors of Shiga Toxin; cell reporter, cycloheximide protein synthesis inhibition counterscreen; 12% of 300,000 active; max response, %; in the data active = max response mostly above about 13%, no sharp cut-off; inactive = mostly below about 14%; also: read at 38.3 µM for the half of the compounds with a filed dose
Giardia FBPA inh = qHTS Assay for Inhibitors of Fructose-1,6-bisphosphate Aldolase from Giardia Lamblia; purified Giardia FBPA; A8B2U2; Potency, µM (top dose mostly 59.6 µM), actives largely listed as inhibitors; 0.71% of 290,000 active; also: nearly all actives have a fitted effect of over 55% in size
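Giardia FBPA (40 nM reagent) was preincubated 10 min at RT with compound (up to 57.5 uM final), then substrate plus GAPDH/TPI/NAD/arsenate coupling system with diaphorase/resazurin was added; resorufin fluorescence (525/598 nm) was read after 20 min.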
Sm TGR inh = qHTS Assay for the Inhibitors of Schistosoma Mansoni Peroxiredoxins; purified TGR, DTNB reduction, TNB absorbance 405 nm; Potency, µM (top dose mostly 114 µM), hits mostly inhibitors; 3% of 360,000 active; AID 485364, 2010; also: nearly all actives have a fitted effect of over 60% in size
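Kinetic colorimetric format: TGR-catalysed, NADPH-driven DTNB reduction monitored via TNB absorbance. Enzyme dispensed at 20 nM; compound exposure 15 min at room temperature before reaction start.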
Of the large screens only hits and unclear results are named; the others gave an inactive call. This excerpt belongs to a sample that is enriched for hits. Unless noted, calls follow the shape of the dose curve; as a rule, active = well fitted curve in the direction sought with a large enough effect; inconclusive = small, poorly fitted or top-dose-only effect, or another doubt; inactive = no such curve, though single readings can be large; an effect the other way counts as inactive or inconclusive.

O=C1CCN(CCc2ccccc2)CCN1[C@H](CSc1ccccc1)c1ccccc1	Cycloheximide cs 15
O=C(Nc1cccc(Cl)c1)Nc1ccon1	none
CCCCc1ccc(NC(=S)N2CCCC2)cc1	Shiga inhibitor 69, Cycloheximide cs 48 (no result: Giardia FBPA inh)
CC1(C)CC(=O)C(N=Nc2ccc(Br)cc2)=C(O)C1	none
O=C1c2ccccc2C(=O)N1CCCCNc1ccccc1	none (no result: LmPK inh, Shiga inhibitor, Cycloheximide cs, Giardia FBPA inh, Sm TGR inh)
CCSc1nnc(NC(=O)c2ccc3c(c2)OCO3)s1	Shiga inhibitor 67, Cycloheximide cs 45
CCN1C(=O)N(C)[C@@H](c2ccccc2)C(C(=O)OC)=C1C	Cycloheximide cs 21
COc1ccc(O)c(C(=O)c2cnc3onc(C)c3c2)c1	Cycloheximide cs 21
Cc1ccc2c(c1)N(C(=O)N1CCC(C(=O)NCc3cccc(Br)c3)CC1)CCO2	none (no result: LmPK inh, Shiga inhibitor, Cycloheximide cs, Giardia FBPA inh)
CCCSc1nn2c(=O)c3ccccc3nc2s1	LmPK inh 14.1µM, Shiga inhibitor 66.1, Cycloheximide cs 39.2
O=S(=O)(c1ccc(N2CCOCC2)c(Cl)c1)N1CCOCC1	none
COc1ccc(CCNC(=O)CS(=O)Cc2nc(-c3ccccc3Cl)oc2C)cc1OC (centres undefined)	Sm TGR inh 56µM (no result: Giardia FBPA inh)
CC1SCC(=NOCc2c(Cl)cccc2Cl)CS1 (centres undefined)	Shiga inhibitor 62
Fc1ccc(-n2ncc3c(SCc4cccnc4)ncnc32)cc1	Cycloheximide cs 20.3
CC1CN(S(=O)(=O)c2ccc(-c3nc4ccccc4s3)cc2)CC(C)O1 (centres undefined)	none
CCOc1ccc2nc(NC(=O)NC3CCCCC3)sc2c1	none
CC(=O)c1cccc(NC(=O)NCc2ccco2)c1	none
Nc1nsc2ccccc12	Cycloheximide cs 24
CSc1nn(Cc2ccc(F)cc2)c(N)c1S(=O)(=O)c1ccc(Cl)cc1	Sm TGR inh inconclusive (no result: LmPK inh, Shiga inhibitor, Cycloheximide cs, Giardia FBPA inh)
COc1ccccc1NC(=O)c1coc(=O)c(Br)c1	Shiga inhibitor 104.0, Cycloheximide cs 77.0
Cc1cc(C)c2c(N)c(C(=O)Nc3ccc(F)cc3)sc2n1	Shiga inhibitor 92, Cycloheximide cs 45
CCOC(=O)C1=C(c2ccccc2)OC(N)=C(C#N)C1c1ccc(Br)s1 (centres undefined)	Sm TGR inh 40µM
Cc1cc(-c2ccc(C)c(S(=O)(=O)NCCc3ccco3)c2)on1	none (no result: Giardia FBPA inh)
N#Cc1c(NC(=S)NC(=O)c2ccccc2)sc2c1CCN(CCc1ccccc1)C2	none (no result: Tb PYK inh)
CN(C)c1ccc(C(=S)NC2CCCCC2)cc1	Shiga inhibitor 69.2, Cycloheximide cs 24.5 (no result: Sm TGR inh)
CCCN(C(=O)Cn1ncc2c([nH]c3ccccc32)c1=O)c1ccc(F)cc1	none (no result: LmPK inh, Shiga inhibitor, Cycloheximide cs, Giardia FBPA inh)
Cc1cccc(CCNC(=O)c2ccc(CSCc3cccc(Cl)c3)o2)c1	none (no result: LmPK inh, Shiga inhibitor, Cycloheximide cs, Giardia FBPA inh)
O=C(CSC1=NCCS1)Nc1ccc(F)cc1	none
CC(C)=Cc1oc2ccc([N+](=O)[O-])cc2c1N1CCOCC1	Shiga inhibitor 64.9, Cycloheximide cs 20.8
CN(CC(=O)Nc1ccccc1C(F)(F)F)Cc1c(O)ccc2ccccc12	Sm TGR inh 1µM
CCN(CC)c1ccc(NC(=O)c2cccc(C)c2OC)c(C)c1	Tb PYK inh inconclusive, Shiga inhibitor 87, Cycloheximide cs 65
O=C(c1cc(COc2cccc3cnccc23)on1)N1CCC(c2ccccc2Cl)C1 (centres undefined)	none (no result: Giardia FBPA inh)
CCCOc1cccc(C2C(C(=O)c3ccco3)=C(O)C(=O)N2c2nnc(C)s2)c1 (centres undefined)	none
Cc1ccc(OCC(=O)NC2=NCCS2)cc1	Cycloheximide cs 25
COc1ccc2nc(Cl)c(C3CC(c4ccco4)=NN3C(=O)CCCC(=O)O)cc2c1 (centres undefined)	Sm TGR inh 8.9µM
COc1cc(N)c(Cl)cc1C(=O)OCC(=O)NCc1cccs1	none (no result: LmPK inh, Shiga inhibitor, Cycloheximide cs, Giardia FBPA inh, Sm TGR inh)
COc1cc2c(cc1OC)C(COc1ccc3c(C)cc(=O)oc3c1)N(C(=O)c1ccccc1F)CC2 (centres undefined)	none (no result: LmPK inh, Shiga inhibitor, Cycloheximide cs, Giardia FBPA inh)
COc1ccccc1NC(=O)CSc1nnc(NC(=O)Nc2ccc(C)cc2)s1	none (no result: LmPK inh, Shiga inhibitor, Cycloheximide cs, Giardia FBPA inh)
COc1cccc(CS(=O)(=O)c2ccccc2)c1	none (no result: LmPK inh, Tb PYK inh, Shiga inhibitor, Cycloheximide cs, Sm TGR inh)
Cc1ccc(-c2noc(C3CCCN(C(=O)c4ccc(Cl)cc4)C3)n2)o1 (centres undefined)	Cycloheximide cs 36
O=C(Nc1ccc2c(c1)OCCO2)c1ccc(Cl)cc1Cl	Cycloheximide cs 24 (no result: Shiga inhibitor)
CCCC(=O)N1CCc2cc(-c3nc(N)sc3C)ccc21	Shiga inhibitor 79, Cycloheximide cs 49
O=C(NCc1ccccn1)c1nn(-c2ccccc2Cl)nc1CO	none (no result: LmPK inh, Shiga inhibitor, Cycloheximide cs, Giardia FBPA inh)
COc1ccc2[nH]c3c(c2c1)CCN1C(=O)C(CC(=O)NC(C)(C)C)C[C@H](C(=O)N(C(C)C)C(C)C)[C@@]31C (some centres undefined)	none (no result: LmPK inh, Shiga inhibitor, Cycloheximide cs, Giardia FBPA inh, Sm TGR inh)
Cc1nc(-c2cccs2)sc1C(=O)O	none
CN1CCN(c2ccc(NC(=O)CSc3ccccc3)cc2F)CC1	Shiga inhibitor 61, Cycloheximide cs 49
COc1ccc(/C=N/NC(=O)C2C3CCCCC32)cc1OC (centres undefined)	none
Cc1ccn2cc(CNS(=O)(=O)c3cccs3)nc2c1	Shiga inhibitor 46, Cycloheximide cs 23
